FMDV antiviral: blocks foot and mouth disease virus. 410,000 compounds, 1.2% hits. FMDV antiviral cell-based qHTS. Potency, µM (highest dose often 57.9 µM), for inactives: at the highest dose activity change, negative = inhibition, usual class: inhibitors. AID 1159524; calls by dose curve; tested in HEK293T cells; further: read-out not given here; potency means the concentration at half of the fitted maximal effect; nearly all actives have a fitted effect of over 45% in size
VACV Venus inh: vaccinia inhibition (Venus reporter). Vaccinia virus Venus reporter expression, fluorescence. Potency, µM (titrated, usually from 36.5 µM), for the others: top-dose activity change, negative = inhibition, most hits filed as inhibitors. 330,000 compounds, 0.46% hits; calls by dose curve; tested in A549 cells; further: potency means the concentration at half of the fitted maximal effect; nearly all actives have a fitted effect of over 30% in size
VACV mCherry inh: inhibitors of vaccinia virus infection (mCherry reporter signal). Vaccinia virus mCherry reporter infection, fluorescence. Potency, µM (doses to about 36.5 µM), for inactives: at the highest dose activity change, negative = inhibition, hits mostly inhibitors. 310,000 compounds, 0.63% hits. AID 720579; calls by dose curve; tested in A549 cells; further: potency means the concentration at half of the fitted maximal effect; nearly all actives have a fitted effect of over 35% in size
Marburg entry inh: blocks Marburg virus binding to or entry into cells | 300,000 compounds, 1.8% hits | Potency, µM (top dose mostly 37.8 µM), inactives show top-dose activity change, negative = inhibition, actives largely listed as inhibitors | Marburg virus pseudotyped entry inhibition, cell reporter; calls by dose curve; tested in HEK293 cells; further: potency means the concentration at half of the fitted maximal effect
LASV entry inh: blocks Lassa virus binding to or entry into cells; Potency, µM (top dose mostly 37.9 µM), for inactives: top-dose activity change, negative = inhibition, actives largely listed as inhibitors; Lassa virus pseudotype entry inhibition, cell reporter; 300,000 compounds, 1.2% hits; calls by dose curve; tested in HEK293 cells; further: potency means the concentration at half of the fitted maximal effect; nearly all actives have a fitted effect of over 50% in size
HCMV antiviral: inhibitors of human cytomegalovirus | activity change, negative = inhibition, % at 57.5 µM | HFF cells, HCMV-luciferase reporter, 72 h; stronger effect = lower value | AID 1259415 | 410,000 compounds, 4.5% hits; in the data active means activity change below about -60%; inconclusive means no clear call, values can overlap the other calls; inactive means above about -39%
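Human foreskin fibroblasts infected with luciferase-reporter HCMV at MOI 1 PFU/cell, compounds at two doses. Luciferase measured 72 h post infection; normalized to buffer-only basal and Salinomycin (10uM) controls.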
* hit, by the source's call; [ ] = remark or other dose. Most compounds without a hit are left out; they make up all but 6.5% or so of the library. On the % scale 0 is the no-effect control and ±100 the full control effect.

Results for COC(=O)c1ccc(-c2cccc3c2OC(CNC(=O)/C=C/c2ccc(OC)c(OC)c2)C3)nc1 (stereo not drawn) ?
FMDV antiviral: -4%; VACV Venus inh: -26%; VACV mCherry inh: -26%

What do the screens show for `COc1ccc(Nc2cc(C(=O)NCCCN(C)Cc3ccccc3)c3ccccc3n2)cc1`?
FMDV antiviral: -13%; VACV Venus inh: -23%; VACV mCherry inh: inconclusive; LASV entry inh: -14%[46.1 µM]; HCMV antiviral: -93*

Results for CCC(=O)Nc1ccc(SC#N)cc1C ?
VACV Venus inh: -15%; VACV mCherry inh: inactive; Marburg entry inh: -14%; LASV entry inh: -19%; HCMV antiviral: 7

What do the screens show for `O=C(Nc1ccc(S(=O)(=O)N2CCCC2)cc1)c1cnccn1`?
FMDV antiviral: -22%; VACV Venus inh: 0%; VACV mCherry inh: inactive; Marburg entry inh: 0%[46.1 µM]; LASV entry inh: 14%[46.1 µM]; HCMV antiviral: -3

Results for CCOC(=O)C1CCCN(C(=O)c2ccc3c(c2)sc2nc(-c4cccc(OC)c4)cn23)C1 (stereo not drawn) ?
FMDV antiviral: 32µM*; VACV Venus inh: -8%; VACV mCherry inh: -3%; LASV entry inh: 2%[46.1 µM]

Results for COc1ccc2c(c1)c(CC(=O)O)c(C)n2C(=O)c1ccc(Cl)cc1 ?
FMDV antiviral: -21%; VACV Venus inh: inconclusive; VACV mCherry inh: -13%; Marburg entry inh: inconclusive; LASV entry inh: -12%; HCMV antiviral: -21

How did CCc1ccccc1NC(=O)CSc1nc2n[nH]c(C)c2c(=N)n1-c1ccc(OC)cc1 do in these assays?
FMDV antiviral: inconclusive; VACV Venus inh: inconclusive; Marburg entry inh: inconclusive; LASV entry inh: -22%; HCMV antiviral: 16

How did Cc1cccc(N(Cc2ccccc2)C(=O)c2cc(S(=O)(=O)N3CCOCC3)ccc2Cl)c1 do in these assays?
FMDV antiviral: 0%; VACV Venus inh: -17%; VACV mCherry inh: -6%; Marburg entry inh: 13µM*; LASV entry inh: inconclusive; HCMV antiviral: inconclusive

What do the screens show for `Cc1ccccc1OCC(=O)N/N=C/C=C/c1ccccc1`?
FMDV antiviral: -4%; Marburg entry inh: 2%; LASV entry inh: 6%; HCMV antiviral: -4

Results for Nc1c(-c2ccccc2)c(CSc2nc3ccccc3[nH]2)nn1-c1ccc(Cl)cc1 ?
FMDV antiviral: 0%; VACV Venus inh: inconclusive; VACV mCherry inh: -23%; Marburg entry inh: inconclusive; LASV entry inh: inconclusive; HCMV antiviral: -39

What do the screens show for `CC1CCC(C(C)C)C(OC(=O)Cn2c(-c3ccccc3)[n+](C)c3ccccc32)C1` (stereo not drawn)?
FMDV antiviral: 13µM*; VACV Venus inh: inconclusive; VACV mCherry inh: inconclusive; Marburg entry inh: 5.8µM*; LASV entry inh: 7.1µM*; HCMV antiviral: -100*

Results for CCOc1ccccc1N(CC(=O)N1CCC(C)CC1)S(=O)(=O)c1ccc(C)cc1 ?
FMDV antiviral: 36%; VACV Venus inh: -13%; VACV mCherry inh: inactive; Marburg entry inh: inconclusive; LASV entry inh: -17%; HCMV antiviral: -19

How did CCCCC(=O)Nc1ccc(OCc2cc(=O)n3ccc(C)cc3n2)cc1 do in these assays?
FMDV antiviral: 0%; VACV Venus inh: -11%; VACV mCherry inh: -9%; LASV entry inh: -2%[46.1 µM]; HCMV antiviral: 0

What do the screens show for `CC1O[C@@H](O[C@@H]2C(O)C[C@H](O[C@@H]3C(O)C[C@@H](OC4CC[C@@]5(C)C6CC[C@]7(C)C(C8=CC(=O)OC8)CC[C@@]7(O)C6CC[C@@H]5C4)OC3C)OC2C)CC(O)[C@H]1O` (stereo partly drawn)?
FMDV antiviral: 0%; VACV Venus inh: 0.28µM*; VACV mCherry inh: inconclusive

How did CC(=O)c1c(C)[nH]c(C(=O)Nc2nc(-c3ccc(Cl)cc3)cs2)c1C do in these assays?
FMDV antiviral: inconclusive; VACV Venus inh: -8%; VACV mCherry inh: -8%; Marburg entry inh: inconclusive; LASV entry inh: inconclusive; HCMV antiviral: inconclusive

How did CCN1CCN(c2cc(C)c3cc(NC(=O)/C=C/c4cccc(OC)c4OC)ccc3n2)CC1 do in these assays?
FMDV antiviral: -12%; VACV Venus inh: inconclusive; VACV mCherry inh: inconclusive; Marburg entry inh: 7.1µM*; LASV entry inh: inconclusive; HCMV antiviral: -100*

What do the screens show for `Cc1ccc(NC(=O)Nc2nnc(SCC(=O)N(C(C)C)C(C)C)s2)cc1`?
FMDV antiviral: 0%; VACV Venus inh: -13%[7.34 µM]; VACV mCherry inh: -4%[7.34 µM]; LASV entry inh: -8%[46.1 µM]; HCMV antiviral: -80*

What do the screens show for `COc1ccccc1CNC(=O)C(=O)NCC(c1cccs1)S(=O)(=O)c1ccc(F)cc1` (stereo not drawn)?
FMDV antiviral: inconclusive; VACV Venus inh: -11%; VACV mCherry inh: -12%; LASV entry inh: inconclusive; HCMV antiviral: 5

Results for CN1CCN(C(=O)c2ccc3c(c2)S(=O)(=O)c2ccccc2C3=O)CC1 ?
FMDV antiviral: -13%; VACV Venus inh: -17%; VACV mCherry inh: inconclusive; HCMV antiviral: -62*

What do the screens show for `Cc1nn(C)c(Oc2ccccc2)c1CCNS(=O)(=O)c1ccc(Cl)cc1`?
FMDV antiviral: -13%; VACV Venus inh: inconclusive; VACV mCherry inh: inconclusive; Marburg entry inh: -19%[46.1 µM]; LASV entry inh: -23%; HCMV antiviral: -75*

How did O=C(CN1CCCCC1)Nc1cccc(Cl)c1Cl do in these assays?
FMDV antiviral: 3%; VACV Venus inh: 0%; VACV mCherry inh: inactive; Marburg entry inh: 22%; LASV entry inh: 1%; HCMV antiviral: 1
